Consider 5 molecules from PubChem BioAssay.

Inconclusive results are not listed. The source made the active and inactive calls.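 How the source made its calls, unless noted: active means RAM network inhibition above 8.4% in each of two replicates, 3 SD over the compound average; inconclusive means above 8.4% inhibition in only one replicate; inactive means 8.4% inhibition or less in each replicate.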

Test [1] is described as follows: reducers of endogenous Her2 protein level, primary screen, SKBR3 breast tumor cells, AlphaScreen, ATP viability (AID 461;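 active means Her2 level under about 52% in both replicate screens, with viability over 70% of control, limit read from the data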;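 on Her2 level: lower value means less Her2 protein in the cells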;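 on viability: percent of carrier control wells set as 100% viability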). The conditions noted are these: 18-24 h, measured here: SKBR3 viability, ATP luminescence, at 10 µM.
Test [2] concerns the target Receptor tyrosine-protein kinase erbB-2 (Homo sapiens) (UniProt P04626). The description is as above. Conditions: 18-24 h, at 10 µM, stronger effect = lower value.
Test [3] can be described thus: SK-BR-3 cell growth inhibitors, pilot screen, 24 h, human (AID 572;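 active means viability at or below 10% of carrier control in both of two separate runs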;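 further: compound exposure lasted between 18 and 24 h rather than exactly 24 h; 100% = carrier-treated control wells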). The conditions noted are these: SK-BR-3 viability, CellTiter-Glo luminescence, at 10 µM, stronger effect = lower value. A general note: In ATP-based viability assays light output follows the ATP content of the culture.
Test [4] in a line: HUVEC growth inhibition – cell-based, human, primary screen (AID 575;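 active means viability at or below 30% in both replicate assays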;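 further: 100% = median of untreated cell wells with 0.1% DMSO on each plate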). The conditions noted are these: HUVEC proliferation, CellTiter-Glo luminescence, 72 h; at 10 µM; stronger effect = lower value.
Test [5] can be described thus: growth inhibitors of H69AR lung tumor, primary screen, human, duplicate replicates (AID 580;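 active means viability at or under a set limit in both replicates, limit being median viability minus 3 SD, cut at about 48% in these data, passing the limit was not always enough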;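 further: 100% = mean luminescence of untreated wells and 0% = no signal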). Conditions: H69AR lung tumor cells viability, ATP luminescence, 72 h; at 10 µM; stronger effect = lower value.
A short description of test [6]: reversal of MRP1-mediated doxorubicin resistance, pilot screen, H69AR cells, doxorubicin co-treatment (AID 601;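 active means viability loss from added drug above about 55%, and viability with drug at most 40%, in both replicates, limit read from the data, passing the limit was not always enough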). The conditions noted are these: CellTiter-Glo, 72 h, at 10 µM; for differential viability (reversal): stronger effect = higher value.
Test [7] is described as follows: 384-well plate pilot, post-Golgi transport modulator project, inhibition of yeast transport mutant growth (AID 636; in the data active means inhibition above about 31%). The conditions noted are these: absorbance 615 nm, about 18 h, stronger effect = higher value.
Test [8] in a line: growth suppression of yeast trafficking mutant, preliminary HTS, modulators of trafficking downstream of Golgi apparatus project, 1536-format plate, OD 615 nm (AID 637; in the data active means inhibition above about 30%). The conditions noted are these: yeast transport mutant growth, absorbance 615 nm, 18 h; stronger effect = higher value.
Test [9] is described as follows: OD615 S. cerevisiae growth inhibition, permissive medium, pilot counter-assay, permissive growth control for S. cerevisiae lifespan shortening project (AID 705;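 active means growth inhibition above 25% in both replicates, a cutoff set 3 SD above the mean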). Conditions: OD615, 24 h, at 10 µM, stronger effect = higher value.
Test [10] can be described thus: Restrictive medium S. cerevisiae growth inhibition, OD615, pilot screen of yeast lifespan reduction project, restrictive growth control (AID 706;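 active means growth inhibition above a set limit, 3 SD over mean compound inhibition, in both replicates, cut at about 43% in these data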;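 further: modified DeaD lifespan yeast strain shifted to restrictive glucose medium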). The conditions noted are these: OD615, 48 h, at 10 µM, stronger effect = higher value.
Test [11] is described as follows: viability gain of MRP-1-high H69AR cells under doxorubicin, pilot screen, MRP-1 activator project, CellTiter-Glo, duplicate (AID 807;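 active means viability increase at or above a cutoff of the median across tested compounds plus 3 SD, cut at about 8.5% in these data, passing the limit was not always enough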;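 further: compound pretreatment 18-22 h then 72 h combined with doxorubicin; 0% = doxorubicin alone and 100% = vehicle without doxorubicin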). Conditions: H69AR viability with doxorubicin, CellTiter-Glo luminescence; at 10 µM; stronger effect = higher value.
Test [12] can be described thus: growth suppression of beta-catenin knockout HCT116, pilot screen, human colon tumor cells (AID 823;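 active means cell viability at or below a set limit in both duplicate runs, the limit being the all-compound median minus 4 SD, cut at about 23% in these data, passing the limit was not always enough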;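 further: 0% = wells killed by 20 µM Hyamine and 100% = untreated DMSO cell wells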). Conditions: CellTiter-Glo, 60 h, at 10 µM, stronger effect = lower value.
Test [13] can be described thus: growth suppression of PTEN-deleted HCT116, pilot screen, cell-based, HCT116 clonal line, CellTiter-Glo (AID 824;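 active means viability at or below 27.92% in each of two runs, the all-compound median minus 4 SD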;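 further: 0% = 20 µM Hyamine control and 100% = vehicle cell control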). Conditions: 60 h, at 10 µM, stronger effect = lower value.
Test [14] in a line: inhibitors of the yeast RAM network, pilot screen, dse1pr::URA3 reporter, 5-FOA selection (AID 869;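 active means inhibition over a set limit, the all-compound mean plus 3 SD, in both replicate runs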;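 further: 0% = DMSO wells with no growth and 100% = 10 µM 1-NA-PP1 with full growth; RAM network block rescues cells from 5-FOA so hits raise OD615 growth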). The conditions noted are these: S. cerevisiae dse1pr::URA3 5-FOA growth, OD615, 2 d; at 10 µM; stronger effect = higher value; strain carries analog-sensitive mutant Cbk1 kinase.
A short description of test [15]: RAM signaling pathway blockade in yeast – S. cerevisiae, Pdr1DBD-CYC8 efflux-inhibited sensitized strain, primary screen (AID 1298).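 Further: 0% = DMSO untreated cells without growth and 100% = 10 µM 1-NA-PP1 full growth; higher means more yeast growth rescued from 5-FOA killing.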 Conditions: S. cerevisiae cbk1-as DSE1-URA3 strain, 5-FOA growth OD615, 2 d; at 50 µM; stronger effect = higher value.
Setting [16] is: H69AR cells + 2 uM doxorubicin, measured here: viability with 2 uM doxorubicin, stronger effect = lower value.
Where [17] appears, read: H69AR cells, compound alone cytotoxicity.

Sequence of Receptor tyrosine-protein kinase erbB-2 (Homo sapiens) (P04626 whole entry, looked up): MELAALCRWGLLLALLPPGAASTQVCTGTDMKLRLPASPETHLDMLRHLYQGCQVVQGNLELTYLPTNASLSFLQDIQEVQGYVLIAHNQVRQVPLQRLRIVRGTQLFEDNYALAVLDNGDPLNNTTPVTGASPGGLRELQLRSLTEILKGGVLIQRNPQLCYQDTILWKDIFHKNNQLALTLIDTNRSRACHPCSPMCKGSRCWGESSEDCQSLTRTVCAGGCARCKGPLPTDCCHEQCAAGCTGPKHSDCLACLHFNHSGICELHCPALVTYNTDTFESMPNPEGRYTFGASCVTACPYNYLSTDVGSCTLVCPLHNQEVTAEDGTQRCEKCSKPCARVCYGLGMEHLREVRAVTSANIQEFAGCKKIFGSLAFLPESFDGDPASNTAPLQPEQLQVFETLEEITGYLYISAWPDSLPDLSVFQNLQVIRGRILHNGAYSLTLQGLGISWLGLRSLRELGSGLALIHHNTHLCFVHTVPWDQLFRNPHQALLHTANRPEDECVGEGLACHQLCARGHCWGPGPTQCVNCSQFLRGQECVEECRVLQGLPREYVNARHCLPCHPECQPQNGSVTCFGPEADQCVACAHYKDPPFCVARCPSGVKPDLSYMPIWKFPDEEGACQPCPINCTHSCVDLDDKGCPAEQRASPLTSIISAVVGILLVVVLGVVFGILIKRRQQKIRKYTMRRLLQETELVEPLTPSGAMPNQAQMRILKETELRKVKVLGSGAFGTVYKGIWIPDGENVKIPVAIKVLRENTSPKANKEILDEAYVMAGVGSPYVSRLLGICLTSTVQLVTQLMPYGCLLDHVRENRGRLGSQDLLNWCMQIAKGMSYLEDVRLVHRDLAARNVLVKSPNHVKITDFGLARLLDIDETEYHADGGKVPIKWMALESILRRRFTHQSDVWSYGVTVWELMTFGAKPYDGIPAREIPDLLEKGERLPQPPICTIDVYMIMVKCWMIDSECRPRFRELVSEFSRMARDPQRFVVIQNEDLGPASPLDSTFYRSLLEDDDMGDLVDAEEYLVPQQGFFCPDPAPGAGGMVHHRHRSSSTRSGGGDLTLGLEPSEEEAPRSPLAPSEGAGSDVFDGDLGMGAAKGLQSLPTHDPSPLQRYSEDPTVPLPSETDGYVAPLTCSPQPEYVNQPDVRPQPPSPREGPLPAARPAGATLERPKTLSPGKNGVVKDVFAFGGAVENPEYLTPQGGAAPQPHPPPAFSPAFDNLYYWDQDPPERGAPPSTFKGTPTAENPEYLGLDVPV

With `Cc1ccc(C)c(S(=O)(=O)n2cnc3ccccc32)c1`, the viability (as a rule, a read-out of living cells in per cent, often relative to untreated cells) in test [1] is 96.5%; in test [3] it was 96.5% (inactive); in test [4], 109% (inactive); in test [5], 99% (inactive); in test [6] (setting [16]), 91.1%; in [6] (setting [17]) it was 99%. The viability in test [12] was 95.2% (inactive); in test [13], 97.6% (inactive). In addition, in [2], the Her2 level was 87.5% (inactive). Besides, in [6] (H69AR cells + 2 uM doxorubicin), the differential viability (reversal) is 7.94% (inactive). Further, the inhibition (in general, the relative decrease from the control value, in per cent) in test [7] is -0.13% (inactive); in test [8], 30.2% (active); in test [14] it was 2.08% (inactive). In addition, the growth inhibition was -18% (inactive) in test [9] and -20.2% (inactive) in test [10]. Also, the viability increase in [11] is 0.98% (inactive). Moreover, the RAM network inhibition in [15] is 2.15% (inactive).
With `Cc1nnc(N2C(=O)C(O)=C(C(=O)c3ccco3)C2c2ccc(F)cc2)s1` (stereo not given), the viability in test [1] was 99%; in test [3], 99% (inactive); in test [4] it was 120% (inactive); in test [5], 99.6% (inactive); in [6] (setting [16]), 90.9%; in test [6] (setting [17]), 99.6%. Besides, the figures for the viability in [12] and in [13] were 106% (inactive) and 101% (inactive), respectively. The Her2 level in [2] is 98.5% (inactive). The differential viability (reversal) in test [6] (H69AR cells + 2 uM doxorubicin) was 8.77% (inactive). Moreover, the figures for the inhibition in [7], in test [8] and in [14] were -3.46% (inactive), 1.67% (inactive) and 0.21% (inactive), respectively. Moreover, the growth inhibition is -13.9% (inactive) in test [9] and -28.6% (inactive) in test [10]. Also, in test [11], the viability increase is -1.63% (inactive). For the same molecule, the RAM network inhibition in test [15] was 0.57% (inactive).
As to `COc1ccc(-n2nnnc2SCC(=O)N2CCOCC2)cc1`, the viability in [1] was 93%; in [3], 93% (inactive); in test [4] it was 83.8% (inactive); in test [5], 89.2% (inactive); in [6] (setting [16]), 88.6%; in test [6] (setting [17]) it was 89.2%. Besides, the results for the viability in test [12] and in test [13] were 96.2% (inactive) and 98.8% (inactive), respectively. In addition, the Her2 level in [2] was 92% (inactive). Also, the differential viability (reversal) in [6] (H69AR cells + 2 uM doxorubicin) was 0.58% (inactive). Besides, the results for the inhibition in [7], in test [8] and in test [14] were -4.67% (inactive), -0.5% (inactive) and 0.85% (inactive), respectively. Besides, the figures for the growth inhibition in test [9] and in test [10] were -2.94% (inactive) and -5.96% (inactive), respectively. The viability increase in test [11] was -1.07% (inactive). Further, the RAM network inhibition in test [15] is 3.08% (inactive).
For the molecule `COC(=O)c1oc2ccc(Br)cc2c1NC(C)=O`, the viability is 94% in test [1]; 94% (inactive) in test [3]; 96.1% (inactive) in test [4]; 98.2% (inactive) in [5]; 94.7% in test [6] (setting [16]); 98.2% in [6] (setting [17]). Further, the viability in [12] is 102% (inactive); in test [13], 98.4% (inactive). For the same molecule, the Her2 level in test [2] is 81% (inactive). The differential viability (reversal) in test [6] (H69AR cells + 2 uM doxorubicin) is 3.47% (inactive). Besides, the inhibition in test [7] is -4% (inactive); in test [8], 1.33% (inactive); in test [14] it was 0.08% (inactive). Further, the growth inhibition in test [9] was -7.17% (inactive); in [10], 0.76% (inactive). Besides, in [11], the viability increase was 1.21% (inactive). Also, in [15], the RAM network inhibition is 2.66% (inactive).
Turning to `CCN(CC)C(=O)C1CCCc2c1[nH]c1ccc(Cl)cc21` (stereo not given), the viability in test [1] was 102%; in test [3], 102% (inactive); in [4], 67.1% (inactive); in test [5], 76.6% (inactive); in test [6] (setting [16]), 70.6%; in test [6] (setting [17]) it was 76.6%. Further, the viability was 66.5% (inactive) in test [12] and 60.8% (inactive) in test [13]. Moreover, the Her2 level in test [2] is 91% (inactive). Besides, the differential viability (reversal) in test [6] (H69AR cells + 2 uM doxorubicin) is 5.98% (inactive). The inhibition is 8.13% (inactive) in [7], 44% (active) in test [8] and 0.455% (inactive) in [14]. Also, the growth inhibition in [9] is -16% (inactive); in test [10] it was -4.67% (inactive). For the same molecule, the viability increase in test [11] is -4.93% (inactive). In test [15], the RAM network inhibition was 1.57% (inactive).
